Test results taken from PubChem BioAssay (NCI).
This is part of a sample that, as a whole, favours compounds with a hit. Of some 83,000 tested, about 20% had one in any assay.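 Values shown are percent growth following 48 h exposure of cells in 96-well plates to a single concentration of compound; below 10 was considered active.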 Unmarked numbers belong to inactive results. The source made the active and inactive calls.

Experiments:
Assay in all cases: NCI-60 one-dose screen, 48 h (100 = growth as untreated, 0 = no growth, -100 = all killed)
Conditions in all cases: 10 µM
NCI-H23 lung = system: NCI-H23 lung
NCI-H226 lung = system: NCI-H226 lung
NCI-H322M lung = system: NCI-H322M lung
HOP-62 NSCLC = system: HOP-62 NSCLC
NCI-H460 lung = system: NCI-H460 lung
NCI-H522 lung = system: NCI-H522 lung
A549/ATCC NSCLC = system: A549/ATCC NSCLC
786-0 renal = system: 786-0 renal
COLO 205 colon = system: COLO 205 colon
DU-145 prostate = system: DU-145 prostate
K-562 leukemia = system: K-562 leukemia
MDA-MB-231 breast = system: MDA-MB-231 breast
RXF 393 renal = system: RXF 393 renal
SF-268 CNS = system: SF-268 CNS
SF-295 CNS = system: SF-295 CNS
SF-539 CNS = system: SF-539 CNS
UACC-257 melanoma = system: UACC-257 melanoma
M14 melanoma = system: M14 melanoma
HCT-15 colon = system: HCT-15 colon

SMILES | growth (NCI-H23 lung) [%] | growth (NCI-H226 lung) [%] | growth (NCI-H322M lung) [%] | growth (HOP-62 NSCLC) [%] | growth (NCI-H460 lung) | growth (NCI-H522 lung) | growth (A549/ATCC NSCLC) [%] | growth (786-0 renal) [%] | growth (COLO 205 colon) | growth (DU-145 prostate) | growth (K-562 leukemia) [%] | growth (MDA-MB-231 breast) [%] | growth (RXF 393 renal) | growth (SF-268 CNS) [%] | growth (SF-295 CNS) | growth (SF-539 CNS) | growth (UACC-257 melanoma) [%] | growth (M14 melanoma) [%] | growth (HCT-15 colon) [%]
COc1ccc2c(c1)sc1nc(-c3ccccc3)c(-c3ccsc3)n12 | 36 | 55.8 | 53.4 | 36.8 | 7.9% (active) | -13.4% (active) | 31.1 | 57.5 | 3.28% (active) | 3.69% (active) | 13.8 | 52.3 | -13.3% (active) | 54.3 | -20% (active) | 2.07% (active) | 39.7 | 15.6 | 30.5
COc1ccc2c(c1)C(=O)c1c-2c(=O)n(CCCN(C)C)c2cc(OC)c(OC)cc12 | 48.8 | 70.5 | 80 | 51.4 | 10.9% | 56.5% | 56.3 | 71.8 | 100% | 26.9% | 64.5 | 103 | 89.4% | 46.9 | 20.7% | 55% | 100 | 48.4 | 82.2
Cc1cc(C)c(CCc2cc(C)c(C)cc2C)cc1C | 98 | 92.3 | 112 | 117 | 110% | 95.5% | 99.9 | 108 | 118% | 107% | 94.8 | 104 | 117% | 103 | 108% | 105% | 101 | 111 | 117
CCN1CCC2(CC1)OC(c1ccccc1)C(c1ccccc1)O2 (stereo not drawn) | 106 | 96.6 | 133 | 114 | 118% | 116% | 105 | 92.7 | 106% | 115% | 88.2 | 122 | 109% | 108 | 111% | 116% | 116 | 112 | 106
CC(=O)c1cc(Cl)ccc1O | 106 | 98.1 | 101 | 107 | 101% | 118% | 101 | 104 | 112% | 105% | 103 | 100 | 106% | 104 | 94.1% | 89.1% | 110 | 106 | 98.9
COc1ccc(-c2nc3sc(-c4ccc(OC)cc4)c(-c4ccc(OC)cc4)n3c2/C=C/c2ccc(C(C)C)cc2)cc1 | 95.6 | 90.9 | 96.5 | 95.1 | 101% | 76.5% | 95.2 | 99.2 | 107% | 115% | 105 | 90.9 | 92.4% | 106 | 96.6% | 94.3% | 95.6 | 98.4 | 92.5
O=C(Nc1ccncc1)C(=O)c1cn(S(=O)(=O)c2cc(Cl)cc(Cl)c2)c2ccccc12 | 70.3 | 74.2 | 99.6 | 71.7 | 87.3% | 40.2% | 85.3 | 72.5 | 104% | 66.5% | 28.5 | 63.6 | 75% | 94.3 | 38.2% | 61.7% | 69.8 | 71.5 | 69.5
